Data as given in PMC4336329 (PLoS ONE, 2015).
Among all 310,000 compounds or so, about 14,000 (4.5%) showed an effect of 50% or more. Effects have a minus sign here. Many of the other results were omitted from the sample, so strong results are more common in it than they were.

These molecules were tested against human ether-à-go-go-related gene (hERG) potassium channel (human, UniProt Q12809) (assay: primary screen, population patch clamp on CHO cells stably expressing hERG; higher = less effect of the substance).
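Note: peak tail current of the secondary pulse compared with the same well before compound.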

Sequence of human ether-à-go-go-related gene (hERG) potassium channel (Q12809 whole entry, looked up): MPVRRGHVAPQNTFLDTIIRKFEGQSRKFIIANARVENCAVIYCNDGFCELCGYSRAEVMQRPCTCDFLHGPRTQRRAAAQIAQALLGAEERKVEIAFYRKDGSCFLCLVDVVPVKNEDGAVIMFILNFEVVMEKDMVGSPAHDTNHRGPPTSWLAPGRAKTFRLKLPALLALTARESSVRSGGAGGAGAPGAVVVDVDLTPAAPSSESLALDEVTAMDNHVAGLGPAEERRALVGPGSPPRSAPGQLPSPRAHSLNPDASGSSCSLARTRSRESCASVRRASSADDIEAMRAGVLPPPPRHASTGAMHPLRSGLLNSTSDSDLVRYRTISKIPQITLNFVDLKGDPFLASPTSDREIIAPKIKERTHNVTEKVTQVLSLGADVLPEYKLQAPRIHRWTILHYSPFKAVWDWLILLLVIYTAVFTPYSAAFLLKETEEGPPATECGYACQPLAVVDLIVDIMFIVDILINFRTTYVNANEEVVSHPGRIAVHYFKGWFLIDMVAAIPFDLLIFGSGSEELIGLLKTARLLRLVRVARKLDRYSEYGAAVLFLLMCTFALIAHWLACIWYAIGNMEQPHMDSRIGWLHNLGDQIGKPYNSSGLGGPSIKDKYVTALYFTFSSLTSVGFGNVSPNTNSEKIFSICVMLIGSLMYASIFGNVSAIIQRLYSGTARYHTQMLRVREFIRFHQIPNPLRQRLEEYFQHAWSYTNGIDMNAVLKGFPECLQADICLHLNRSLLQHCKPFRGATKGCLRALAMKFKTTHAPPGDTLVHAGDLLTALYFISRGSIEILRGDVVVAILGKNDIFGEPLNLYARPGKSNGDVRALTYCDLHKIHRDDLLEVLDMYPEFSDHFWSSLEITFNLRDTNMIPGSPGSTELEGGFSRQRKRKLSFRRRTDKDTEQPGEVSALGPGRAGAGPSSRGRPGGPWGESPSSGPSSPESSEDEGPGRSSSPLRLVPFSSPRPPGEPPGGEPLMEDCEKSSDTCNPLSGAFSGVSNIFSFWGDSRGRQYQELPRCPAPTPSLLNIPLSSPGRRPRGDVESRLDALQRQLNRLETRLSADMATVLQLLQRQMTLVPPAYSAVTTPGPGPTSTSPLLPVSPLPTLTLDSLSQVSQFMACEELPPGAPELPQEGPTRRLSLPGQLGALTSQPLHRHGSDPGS

Row | SMILES | hERG current change (%, negative = inhibition) at 10uM
1 | O=C(COc1ccc(F)cc1)Nc1c(C(=O)N2CCC(N3CCCCC3)CC2)oc2ccccc12 | -81.1%
2 | CCCCN(C)C(=O)c1oc2ccc(S(=O)(=O)N3CCCCCC3)cc2c1C | -15.9%
3 | COc1ccc(/C=N/Nc2ccc([N+](=O)[O-])cc2)cc1O | 10.1%
4 | COc1ccccc1CC(=O)Nc1cccc(F)c1 | 12.2%
5 | COC(=O)c1c(C(=O)OC)n(CCCN)c2ccc(C)cc12.Cl | -77%
6 | COc1ccccc1-n1cnnc1SCC(=O)Nc1ncc(Cl)cc1Cl | -0.265%
7 | O=C(Nc1ccccn1)N1CCOCC1 | 15.1%
8 | C/C(=N/NC(=O)c1ccco1)c1cccc(NC(=O)c2ccc(C)o2)c1 | -45.4%
9 | CC(C)c1ccc(/C=N/NC(=O)c2nnn(-c3nonc3N)c2CN2CCOCC2)cc1 | -56.6%
10 | N#Cc1ccccc1Sc1ccccc1C(=O)Nc1ccc2ccccc2c1 | 15.8%
11 | O=C(Nc1ccc(CN2CCOCC2)cc1)c1ccc(N2CCCC2)c([N+](=O)[O-])c1 | -21.4%
12 | COc1ccc(NC(=O)CN(C)C(=O)c2ccc(N3CCOCC3)c([N+](=O)[O-])c2)cc1 | -46.3%
13 | COc1ccc(S(=O)(=O)Cc2ccc(C(=O)N3CCN(c4ncccn4)CC3)o2)cc1 | -16.8%
14 | Cc1sc2ncnc(N3CCC(C(=O)NNC(=O)COc4ccc(Br)cc4)CC3)c2c1C | -68.5%
15 | CN(C)S(=O)(=O)Nc1cc(Cl)cc(Cl)c1 | -0.782%
16 | Cc1cccc(NC(=O)CN2CCN(C(=O)c3cccc(-n4cnnn4)c3)CC2)c1C | -41.5%
17 | Cc1ccsc1C(=O)N1CCCC(N(C)Cc2ccccc2)C1 (centres unmarked) | -13.9%
18 | Cc1nc(-c2ccc(NC(=O)Cc3ccccc3)cc2)cs1 | 21.1%
19 | CCOC(=O)c1cccc(NC(=O)CSc2nnc(-c3ccncc3)n2CCCOC)c1 | -50.4%
20 | COc1ccc(OCCOCCOc2ccc(C)cc2[N+](=O)[O-])cc1 | -22.4%
21 | O=C(Nc1cccc(-n2cccn2)c1)C1CCCN(Cc2cccc(F)c2F)C1 (centres unmarked) | -17.8%
22 | O=C(c1ccc(N2CCN(C(=O)c3ccccc3)CC2)cc1)c1cccc(F)c1 | -74.5%

Row | SMILES | hERG current change (%, negative = inhibition) at 10uM
23 | CCOc1ccc(/C=C2\SC(=S)N(CCCC(=O)NCCCN3CCOCC3)C2=O)cc1 | -4.5%
24 | Cc1nc(NCCCN2CCOCC2)c2oc3ccccc3c2n1.Cl | -15.5%
25 | COc1ccc(-c2ocnc2C(=O)Nc2ccc3c(c2)CCC3)cc1 | 8.64%
26 | O=C(Nc1ccc(C(F)(F)F)cc1)c1cc(-c2cccnc2)nc2ccc(Br)cc12 | -16.2%
27 | O=C(Nc1ccc(C(=O)N2CCN(c3ccccc3F)CC2)cc1)C1=CSCCO1 | -50.3%
28 | CCN(CC(=O)NCc1ccc(F)cc1)C(=O)c1ccc(C(=O)c2ccccc2)cc1 | -42.3%
29 | COc1ccc(NC(=O)CN2C(=O)NC3(CCCC3)C2=O)cc1 | 13.7%
30 | CCOC(=O)c1ccc(NC(=O)N(CC)CC)cc1 | 4.46%
31 | CCOC(=O)Cn1cc(C(=O)c2ccccc2F)c2ccccc21 | -71%
32 | CCN(CC(=O)NC(C)(C)C)C(=O)C(c1ccccc1)c1ccccc1 | 23.5%
33 | O=C(COC(=O)c1ccc(Br)o1)Nc1cccc(S(=O)(=O)N2CCCCCC2)c1 | -14.9%
34 | N#CC(CCN1CCOCC1)(c1ccccc1)c1ccccc1 | -20.8%
35 | COc1cccc(CN(C)C(=O)CSCC(=O)Nc2cc(C)on2)c1OC | 11.6%
36 | CCOc1ccc(NC(=O)NCc2ccc3c(c2)OCO3)cc1 | 9.08%
37 | COc1cccc(CN2CCC(C(=O)N3CCN(Cc4ccc5c(c4)OCO5)CC3)CC2)c1 | -19.8%
38 | CC1=NNC(=O)C1CCC(=O)N/N=C/C=C/c1ccccc1 (centres unmarked) | 1.22%
39 | CCOC(=O)C1CCN(C(=O)c2ccc(N3CCOCC3)c([N+](=O)[O-])c2)CC1 | -41.8%
40 | CCC(C)C(NC(=O)OCc1ccccc1)C(=O)OCN1C(=O)c2ccccc2C1=O (centres unmarked) | -2.01%
41 | COc1ccc(C2=CSC3=NCCN23)cc1[N+](=O)[O-] | -26.1%
42 | Cc1c(C(=O)N2CCN(CCc3ccccc3)CC2)oc2ccccc12 | -72.4%
43 | CCC1Sc2ccc(S(=O)(=O)CCC(=O)Nc3cc(C)ccn3)cc2NC1=O (centres unmarked) | 11.9%
44 | CCOCCn1c(CN2CCN(c3ccccc3)CC2)nc2c1c(=O)n(C)c(=O)n2C | -22.1%
